# “And” between values parts separate entries of the source, which are not always exact repeats. Equal entries are not always repeated. The campaign covered roughly 5,500 compounds. About 2,000 (36%) were called active. Not shown: some 18% with an inconclusive outcome. No stated cut-off is given here; in the data, active means normalized growth mostly below about 0.91 (no sharp cut-off); inconclusive means no clear call, values can overlap the other calls; inactive means mostly above about 0.92. Some of the results follow. Some compounds were tested as several samples or in several runs, with calls that do not always agree.
# Test: chemical genetic growth profiling, strain panel (AID 1159580);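 further: tested at 20 µM; growth read once vehicle control cultures reached saturation at 30 °C; 1 = growth at the plate median or of vehicle wells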
# Conditions: S. cerevisiae deletion strains, growth OD
compound,measurement,setting,value
O=c1c2ccccc2[se]n1-c1ccccc1,normalized growth,"locus YAL013W, strain DEP1, stronger effect = lower value",0.0627 (active) and 0.948 (inactive)
same,normalized growth,"locus YAL021C, strain ccr4, stronger effect = lower value",0.0697 (active)
same,normalized growth,"locus YAL026C, strain drs2, stronger effect = lower value",0.0626 (active)
same,normalized growth,"locus YAL030W, strain snc1, stronger effect = lower value",0.057 (active)
same,normalized growth,"locus YAL040C, strain CLN3, stronger effect = lower value",0.981 (inactive)
same,normalized growth,"locus YBL061C, strain skt5, stronger effect = lower value",0.0616 (active)
same,normalized growth,"locus YBR009C, strain hhf1, stronger effect = lower value",0.067 (active)
same,normalized growth,"locus YBR021W, strain FUR4, stronger effect = lower value",0.0951 (active)
same,normalized growth,"locus YBR023C, strain chs3, stronger effect = lower value",0.0842 (active)
same,normalized growth,"locus YBR171W, strain sec66, stronger effect = lower value",0.927 (inactive)
same,normalized growth,"locus YBR229C, strain ROT2, stronger effect = lower value",1.02 (inactive)
same,normalized growth,"locus YBR231C, strain swc5, stronger effect = lower value",0.129 (active)
same,normalized growth,"locus YBR279W, strain paf1, stronger effect = lower value",0.0647 (active)
same,normalized growth,"locus YCL011C, strain gbp2, stronger effect = lower value",0.057 (active)
same,normalized growth,"locus YCL016C, strain dcc1, stronger effect = lower value",0.102 (active)
same,normalized growth,"locus YCL029C, strain bik1, stronger effect = lower value",0.873 (active)
same,normalized growth,"locus YCL061C, strain MRC1 (second series), stronger effect = lower value",0.952 (inactive)
same,normalized growth,"locus YCL061C, strain MRC1, stronger effect = lower value",0.0738 (active)
same,normalized growth,"locus YCL069W, strain vba3, stronger effect = lower value",0.0606 (active)
same,normalized growth,"locus YCR088W, strain abp1, stronger effect = lower value",0.0595 (active)
same,normalized growth,"locus YDL005C, strain med2, stronger effect = lower value",0.071 (active)
same,normalized growth,"locus YDL035C, strain GPR1, stronger effect = lower value",0.0537 (active)
same,normalized growth,"locus YDL040C, strain nat1, stronger effect = lower value",0.909 (active)
same,normalized growth,"locus YDL074C, strain BRE1, stronger effect = lower value",0.0969 (active)
same,normalized growth,"locus YDL101C, strain DUN1, stronger effect = lower value",0.869 (active)
same,normalized growth,"locus YDL134C, strain PPH21, stronger effect = lower value",0.0461 (active)
same,normalized growth,"locus YDL185W, strain tfp1, stronger effect = lower value",0.999 (inactive)
same,normalized growth,"locus YDL192W, strain arf1, stronger effect = lower value",0.0608 (active)
same,normalized growth,"locus YDR001C, strain nth1, stronger effect = lower value",0.0663 (active)
same,normalized growth,"locus YDR069C, strain doa4, stronger effect = lower value",0.0621 (active)
same,normalized growth,"locus YDR101C, strain arx1, stronger effect = lower value",0.437 (active)
same,normalized growth,"locus YDR137W, strain rgp1, stronger effect = lower value",0.754 (active)
same,normalized growth,"locus YDR150W, strain NUM1, stronger effect = lower value",0.0598 (active) and 0.956 (inactive)
same,normalized growth,"locus YDR159W, strain sac3, stronger effect = lower value",0.854 (active)
same,normalized growth,"locus YDR162C, strain NBP2, stronger effect = lower value",0.054 (active)
same,normalized growth,"locus YDR195W, strain ref2",1.46 [resistant] (active)
same,normalized growth,"locus YDR297W, strain sur2, stronger effect = lower value",0.06 (active)
same,normalized growth,"locus YDR318W, strain mcm21, stronger effect = lower value",0.0683 (active)
same,normalized growth,"locus YDR334W, strain swr1, stronger effect = lower value",0.0625 (active)
same,normalized growth,"locus YDR335W, strain msn5, stronger effect = lower value",0.574 (active)
same,normalized growth,"locus YDR363W, strain ESC2, stronger effect = lower value",0.988 (inactive)
same,normalized growth,"locus YDR388W, stronger effect = lower value",0.0602 (active)
same,normalized growth,"locus YDR392W, strain spt3, stronger effect = lower value",0.0762 (active)
same,normalized growth,"locus YDR502C, strain sam2, stronger effect = lower value",0.0635 (active)
same,normalized growth,"locus YEL003W, strain gim4, stronger effect = lower value",0.106 (active)
same,normalized growth,"locus YEL037C, strain rad23, stronger effect = lower value",0.0632 (active)
same,normalized growth,"locus YEL061C, strain CIN8 (second series), stronger effect = lower value",0.0621 (active)
same,normalized growth,"locus YEL061C, strain CIN8, stronger effect = lower value",0.0485 (active)
same,normalized growth,"locus YER002W, strain NOP16, stronger effect = lower value",0.999 (inactive)
same,normalized growth,"locus YER015W, strain faa2, stronger effect = lower value",0.0679 (active)
same,normalized growth,"locus YER016W, strain bim1, stronger effect = lower value",0.147 (active)
same,normalized growth,"locus YER110C, stronger effect = lower value",0.0784 (active)
same,normalized growth,"locus YER111C, strain swi4, stronger effect = lower value",0.937 (inactive)
same,normalized growth,"locus YER155C, strain BEM2 (second series), stronger effect = lower value",0.0943 (active)
same,normalized growth,"locus YER155C, strain BEM2, stronger effect = lower value",0.0677 (active)
same,normalized growth,"locus YER167W, strain BCK2, stronger effect = lower value",0.0545 (active)
same,normalized growth,"locus YFR010W, strain ubp6, stronger effect = lower value",0.07 (active)
same,normalized growth,"locus YGL078C, strain dbp3, stronger effect = lower value",0.0555 (active)
same,normalized growth,"locus YGL086W, strain mad1, stronger effect = lower value",0.062 (active)
same,normalized growth,"locus YGL167C, strain pmr1, stronger effect = lower value",0.0891 (active)
same,normalized growth,"locus YGL173C, strain kem1, stronger effect = lower value",0.0711 (active)
same,normalized growth,"locus YGL227W, strain vid30, stronger effect = lower value",0.0629 (active)
same,normalized growth,"locus YGL240W, strain doc1, stronger effect = lower value",0.0921 (active)
same,normalized growth,"locus YGL248W, strain PDE1, stronger effect = lower value",0.0477 (active)
same,normalized growth,"locus YGL253W, strain hxk2, stronger effect = lower value",0.0553 (active)
same,normalized growth,"locus YGR078C, strain PAC10, stronger effect = lower value",0.0595 (active) and 0.975 (inactive)
same,normalized growth,"locus YGR135W, strain pre9, stronger effect = lower value",0.0669 (active)
same,normalized growth,"locus YGR229C, strain SMI1, stronger effect = lower value",0.0625 (active) and 0.862 (inactive)
same,normalized growth,"locus YGR252W, strain gcn5, stronger effect = lower value",0.162 (active)
same,normalized growth,"locus YHR013C, strain ard1, stronger effect = lower value",0.11 (active)
same,normalized growth,"locus YHR027C, strain rpn1, stronger effect = lower value",0.0642 (active)
same,normalized growth,"locus YHR030C, strain SLT2, stronger effect = lower value",0.0507 (active) and 0.0959 (active)
same,normalized growth,"locus YHR079C, strain IRE1 (second series), stronger effect = lower value",0.65 (active)
same,normalized growth,"locus YHR079C, strain IRE1, stronger effect = lower value",0.12 (active)
same,normalized growth,"locus YHR094C, strain hxt1, stronger effect = lower value",0.0617 (active)
same,normalized growth,"locus YHR129C, strain ARP1, stronger effect = lower value",0.0594 (active)
same,normalized growth,"locus YHR142W, strain chs7, stronger effect = lower value",0.0813 (active)
same,normalized growth,"locus YHR200W, strain rpn10, stronger effect = lower value",0.0601 (active)
same,normalized growth,"locus YIL066C, strain RNR3, stronger effect = lower value",0.0543 (active)
same,normalized growth,"locus YIL073C, strain SPO22, stronger effect = lower value",0.114 (active)
same,normalized growth,"locus YIL125W, strain kgd1, stronger effect = lower value",0.0566 (active)
same,normalized growth,"locus YIR030C, strain dcg1, stronger effect = lower value",0.0629 (active)
same,normalized growth,"locus YJL092W, strain hpr5, stronger effect = lower value",0.0617 (active)
same,normalized growth,"locus YJL095W, strain BCK1 (second series), stronger effect = lower value",0.0731 (active)
same,normalized growth,"locus YJL095W, strain BCK1, stronger effect = lower value",0.12 (active) and 0.111 (active)
same,normalized growth,"locus YJL115W, strain asf1, stronger effect = lower value",0.0858 (active)
same,normalized growth,"locus YJL129C, strain trk1, stronger effect = lower value",0.769 (active)
same,normalized growth,"locus YJL134W, strain LCB3, stronger effect = lower value",0.0503 (active)
same,normalized growth,"locus YJL154C, strain vps35, stronger effect = lower value",0.0602 (active)
same,normalized growth,"locus YJL164C, strain tpk1, stronger effect = lower value",0.0617 (active)
same,normalized growth,"locus YJL166W, strain qcr8, stronger effect = lower value",0.0635 (active)
same,normalized growth,"locus YJL168C, strain set2, stronger effect = lower value",0.0616 (active)
same,normalized growth,"locus YJL187C, strain SWE1 (second series), stronger effect = lower value",0.907 (inactive)
same,normalized growth,"locus YJR043C, strain POL32, stronger effect = lower value",0.0678 (active)
same,normalized growth,"locus YJR066W, strain TOR1, stronger effect = lower value",0.883 (inactive)

# Reference: PubChem BioAssay AID1159580 (chemical genetic matrix, 2015)
